# B2AR arrestin – recruits beta-arrestin to the human beta2-adrenergic receptor; 330,000 compounds, 0.02% hits; beta-arrestin recruitment to beta2AR, cell-based reporter; Potency, µM (series often up to 46.1 µM), without a hit: at the highest dose activation, hits mostly activators; AID 492947; P07550;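 note: potency is the fitted concentration of half-maximal effect; 0% = DMSO controls and full agonism = EC100 isoproterenol or metaproterenol; nearly all actives have a fitted effect of over 65% in size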
# Target sequence (P07550 whole entry, looked up): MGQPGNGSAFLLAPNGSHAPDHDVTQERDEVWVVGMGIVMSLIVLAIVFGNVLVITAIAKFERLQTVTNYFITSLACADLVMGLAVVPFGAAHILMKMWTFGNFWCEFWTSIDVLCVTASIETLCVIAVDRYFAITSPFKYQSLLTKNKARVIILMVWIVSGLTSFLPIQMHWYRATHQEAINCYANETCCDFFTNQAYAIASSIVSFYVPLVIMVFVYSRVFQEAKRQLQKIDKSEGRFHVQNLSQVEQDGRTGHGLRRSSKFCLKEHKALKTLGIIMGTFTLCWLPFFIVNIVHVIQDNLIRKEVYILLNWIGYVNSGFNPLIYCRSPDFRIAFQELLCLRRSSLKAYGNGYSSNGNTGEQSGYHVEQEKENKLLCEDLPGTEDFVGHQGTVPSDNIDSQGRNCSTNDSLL
# ELG1 DNA repair – blocks ELG1-dependent DNA repair in HEK293T cells; HEK293T ELG1-luciferase reporter, luminescence, 16 h; DNA damage induced by 5-fluorouridine; Potency, µM (series often up to 46.1 µM), inactives show at the top dose activity change, negative = inhibition, most hits filed as inhibitors; 330,000 compounds, 2.3% hits; AID 504467; note: potency is the fitted concentration of half-maximal effect; nearly all actives have a fitted effect of over 55% in size
#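 HEK293T cells expressing luciferase-tagged ELG1 (2,000/well) received 5-Fluorouridine plus compound or DMSO for 16 hr at 37 °C. Luciferase was read by ONE-Glo luminescence after 30 min at room temperature.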
# TSHR antagonist – antagonists of human thyroid stimulating hormone receptor. TSHR-expressing cells, TSH-stimulated cAMP HTRF, 2 h; stronger effect = lower value. activity change, negative = inhibition, % at 11.5 µM. 330,000 compounds, 0.2% hits;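 active = activity change below a set negative limit, meaning inhibition stronger than a set level, cut at about -70% in these data; inconclusive = activity change between two set negative limits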
#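 Cell-based HTRF cAMP assay; TSHR cells + compound, TSH EC80 (4nM final), 2 h, 37 deg C. Lysis with anti-cAMP cryptate and cAMP-d2, 30 min RT, read 665/620 nm.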
# RORgamma inh – blocks mouse ROR gamma transcriptional activity. P51450. Drosophila S2 Gal4-RORgamma UAS-luciferase reporter, 20 h. Potency, µM (titrated, usually from 53.6 µM), inactives show top-dose activity change, negative = inhibition, usual class: inhibitors. 310,000 compounds, 5.4% hits. AID 2551; note: potency is the fitted concentration of half-maximal effect; nearly all actives have a fitted effect of over 60% in size
#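 A Gal4/UAS one-hybrid system in insect cells: metallothionein-promoter Gal4–ROR gamma fusion plus Photinus luciferase reporter. Copper sulfate 700 uM final, 20 hr ambient incubation, luminescent detection after 10 min with reagent.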
# Gal4-VP16 FLuc – Gal4-VP16 reporter inhibition counter-screen. Drosophila S2 Gal4-VP16 UAS-luciferase, luminescence, 20 h. Potency, µM (highest dose often 53.6 µM), without a hit: at the highest dose activity, negative = inhibition, most hits filed as inhibitors. 310,000 compounds, 3.5% hits;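 note: Gal4-VP16 expression switched on by copper sulfate through the metallothionein promoter; potency is the fitted concentration of half-maximal effect; nearly all actives have a fitted effect of over 50% in size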
# Starred values were filed as active, the others as inactive; ? = inconclusive; nt = no result shown; [ ] = remark or other dose. Rows were chosen to be rich in hits. Some 7.5% of all compounds tested hit in one or more screens of this group. Unless noted, calls come from the whole dose curve; as a rule, active = well fitted curve in the direction sought with a large enough effect; inconclusive = small, poorly fitted or top-dose-only effect, or another doubt; inactive = no such curve, though single readings can be large; an effect the other way counts as inactive or inconclusive. Unless noted, % is set by controls: 0 for no effect and ±100 for the full control effect.
SMILES,B2AR arrestin,ELG1 DNA repair,TSHR antagonist,RORgamma inh,Gal4-VP16 FLuc
c1ccc(CCNCCCOc2cccc3ccccc23)cc1,-1%,-16%,12,-2%[1.91 µM],-10%
CCC(Cc1ccccc1)NS(=O)(=O)c1c(C)nc2scc(C)n2c1=O (stereo unspecified),0%,3%,-32,-1%,-6%
Cc1ccc(Cl)cc1NC(=O)C(=O)N1CCCCC1,0%,?,11,16%,15%
O=C(CN1C(=O)C(=O)N(C2CCCC2)C1=O)Nc1ccc(Cl)cc1C(F)(F)F,0%,0%,-2,nt,nt
COC(=O)c1cc(=O)n(Cc2cccs2)c(=Nc2ccc(F)cc2)s1,0%,-12%,-14,?,?
O=C(NCCc1cn2ccccc2n1)c1cc(COc2ccc3ncccc3c2)on1,-1%,8.2µM*,-18,-84%,?
CC(C)CN1CC[C@@]2(CCCN(C(=O)c3cnccn3)C2)C1,nt,nt,nt,2%,-12%
COc1ccc(/C=N/NC(=O)C2C3CCCCC32C)cc1OC (stereo unspecified),0%,15%,6,1%,-3%
Cc1cc(C(=O)Cn2nc(C(=O)O)c3ccccc3c2=O)c(C)n1CCc1ccc(Cl)cc1,0%,8.2µM*,-15,-2%,-16%
Cc1cc(C(=O)CCl)c(C)n1-c1cccc(S(=O)(=O)N2CCOCC2)c1,0%,7%,-4,10µM*,-12%[10 µM]
Oc1ccc(CN2CCN(Cc3ccccc3)CC2)c2cccnc12,0%,-1%,4,5%,-1%
O=C(N/N=C/c1ccc(COc2ccc(Br)cc2)o1)c1ccc2c(c1)OCO2,12%,?,-10,nt,nt
O=C(NNC(=S)NC(=O)c1ccccc1)c1cccc([N+](=O)[O-])c1,-1%,-2%,-14,7.9µM*,11µM*
COc1ccc(-n2c(SCc3ccc([N+](=O)[O-])cc3)nnc2-c2ccc(C)cc2)cc1,-1%,?,67,-3%,4.5µM*
O=C(NN=C1CCCC1)c1ccc(O)cc1,-1%,11%,4,11µM*,?
CCN(CCCNC(=O)Cn1ncc2c([nH]c3ccc(C)cc32)c1=O)c1cccc(C)c1,0%,22%,-133*,-11%,-13%
COc1ccc(CNC(=S)Nc2ccccc2Cl)cc1,1%,7%,0,18µM*,?
Cc1ccc(S(=O)(=O)Nc2cccc3ncccc23)s1,0%,?,-9,0.28µM*,0.56µM*
Cc1cc(NC(=O)c2ccc(F)cc2)n(CCOC(=O)c2ccc(F)cc2)n1,-1%,?,16,?,-16%
CC1CCCCN1CCCNC(=O)c1ccc(NC(=O)C2=CSCCO2)cc1 (stereo unspecified),0%,25%,3,-1%,3%
CC(=O)c1sc(NC(=O)CN2C(=O)C3CC=CCC3C2=O)nc1-c1ccccc1 (stereo unspecified),0%,0%,2,nt,nt
Cc1ccc(-c2c(=O)n(OCc3ccccn3)c3ccccc3[n+]2[O-])cc1,3%,?,13,14%,3%
CC1(C)Cc2c(C#N)c(SCC(=O)c3ccccc3)nc(N3CCOCC3)c2CO1,-1%,1.3µM*,-5,-3%,4%
CC(C)(C)OC(=O)NCCCCCNC(=O)c1nc[nH]c1C(=O)N1CCc2ccccc2C1,0%,16µM*,11,nt,nt
COC(=O)C1=C(C)[C@H](O)[C@@H](C)[C@](C)(c2cc(OC)c(C)c(OC)c2COc2ccccc2)O1,nt,nt,nt,20%,2%
SMILES,B2AR arrestin,ELG1 DNA repair,TSHR antagonist,RORgamma inh,Gal4-VP16 FLuc
CCCC1=NN(C(=O)CCc2ccccc2O)C(O)(C(F)(F)F)C1 (stereo unspecified),0%,5%,19,?,?
Fc1ccc(NC(=S)NCc2ccc3c(c2)OCO3)cc1,0%,-10%,-11,11µM*,?
CCOc1nc2c(c(=O)n(C)c(=O)n2C)n1Cc1ccccc1Cl,-1%,8.2µM*,-23,41%[10 µM],1%
O=C(Nc1ccc([N+](=O)[O-])cn1)c1cc(-c2cccc(Br)c2)nc2ccccc12,4%,0%,1,-8%,-2%
O=C(Nc1cccc(O)c1)c1cc(-c2ccccc2Cl)on1,0%,?,-24,0.22µM*,1.3µM*
COc1ccccc1N1CCN(C(=O)C2CCCN(S(=O)(=O)c3ccc4c(c3)CCCN4C(C)=O)C2)CC1 (stereo unspecified),-1%,?,17,23%,7.9µM*
CCN(CC(=O)Nc1ccc(NC(C)=O)cc1)C(=O)/C=C/c1cccs1,0%,12%,-8,-4%,1%
COc1cc2c(cc1OC)C(C)N(C(=O)c1cccc([N+](=O)[O-])c1)CC2 (stereo unspecified),0%,18µM*,0,?,-7%
CC(NC(=O)Cc1ccccc1)c1cc2c(cc1Br)OCCCO2 (stereo unspecified),0%,-12%,3,27%,-15%
O=C(N/N=C/c1ccco1)c1cc(-c2ccncc2)nc2ccccc12,0%,-10%,-9,nt,nt
COc1ccc(OC)c(/C=C(\NC(=O)c2ccccc2)C(=O)N/N=C/c2ccc(C)s2)c1,0%,-12%,-6,?,?
O=C(N/N=C/c1cccs1)c1cc(-c2cccc3ccccc23)n[nH]1,0%,-2%,-16,5µM*,5µM*
C=CC1=C(C)/C(=C/c2[nH]c(Cc3[nH]c(/C=C4\NC(=O)C(C)=C4C=C)c(C)c3CCC(=O)O)c(CCC(=O)O)c2C)NC1=O,nt,nt,nt,-7%,-2%
Cc1nnc(SC(C)C(=O)N(C)C2CCCCC2)n1N (stereo unspecified),6%,11%,13,nt,nt
Cc1ccc(S(=O)(=O)N2CCOCC2)cc1NC(=O)c1cc2c(s1)CCC2,0%,23µM*,-23,11%,0%
O=C(Nc1ncc(Cc2ccccc2Cl)s1)c1ccc([N+](=O)[O-])cc1,-1%,-38%,-7,2µM*,2.8µM*
CCC/C=C(\CCC)C(NC(=O)c1cccs1)c1ccc(C(F)(F)F)cc1 (stereo unspecified),nt,nt,nt,?,-8%
O=S(=O)(Nc1cccc2ccccc12)c1cccs1,0%,15%,-2,-3%,17%
CCc1ccc2c(c1)C(c1ccncc1)=NNC(c1ccccc1)=N2,0%,?,-7,?,5%
Cn1cnnc1SC/C(O)=C(\C#N)c1nc2ccccc2[nH]1,5%,3%,-8,-16%,-6%
CCN(CC)CCNc1nc(-n2nc(C)cc2C)nc2sc3c(c12)CC(C)(C)OC3,11%,0%,-7,2.2µM*,?
CN(C)S(=O)(=O)c1cccc(NC(=O)C2CCN(S(=O)(=O)c3cccs3)CC2)c1,0%,21µM*,-17,nt,nt
CCC(C)C(NC(=O)C(Cc1ccc(O)cc1)NC(=O)C(N)C(C)C)C(=O)NC(Cc1cnc[nH]1)C(=O)N1CCCC1C(=O)NC(Cc1ccccc1)C(=O)O (stereo unspecified),nt,nt,nt,-1%,-6%
CCCC1NC(=S)N(C2CCCCC2)C1=O (stereo unspecified),0%,16%,4,-40%[10 µM],?
C=CCN(CC=C)C(=S)NC(=O)Cc1cccc2ccccc12,11%,0%,-1,0.2µM*,0.79µM*

# Bioassay records deposited in PubChem BioAssay by National Center for Advancing Translational Sciences (NCATS).
